Drawing on PubChem BioAssay (EPA / NIEHS), this text covers outcome and AC50 for 21 compounds.

Values joined by “and” are separate entries in the source; they are usually repeats but may differ in a detail not shown here. Equal entries are not always repeated. Inconclusive results are not listed. Where a structure was tested more than once in an assay, its records may differ in their call. Active and inactive are the calls of the source. Rule for the calls, unless noted: active = hit-call score of the fitted dose curve at least 0.9, where 1 is the maximum; inconclusive = response in the unintended direction; inactive = score below 0.9.

The nature of assay [1]: TAMU_PeakParms_SingleDonor1434_Chronotropy: Texas A&M University (TAMU) 1.5-hr Human Induced Pluripotent Stem Cell (iPSC)-derived Cardiomyocytes Calcium (Ca+2) Flux Assay for Cardiotoxicity: Chronotropy (changes in peak frequency) (AID 2284217; active = hit-call score of the fitted dose curve at least 0.9, where 1 is the maximum; inactive = score below 0.9). Conditions: actives raise or lower the signal. The method, boiled down:
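iPSC-CMs, donor 1434; 4 conc (0.2–100 uM), 0.5% v/v DMSO, 90 min, 37C/5% CO2; Ca2+ flux fluorescence → peak.freq.avg; peak.freq.avg = 0 dropped; bidirectional fit vs DMSO; EC05 POD.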

Assay [2] in a line: TAMU_PeakParms_SingleDonor1434_QT: Texas A&M University (TAMU) 1.5-hr Human Induced Pluripotent Stem Cell (iPSC)-derived Cardiomyocytes Calcium (Ca+2) Flux Assay for Cardiotoxicity: QT (decay-rise ratio) (AID 2284235). The method, boiled down:
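Decay/rise ratio of calcium-flux fluorescence scored after 90 min exposure (37C) of donor 1434 iPSC cardiomyocytes to 0.2–100 uM (0.5% DMSO). Beat-cessation and severe-notch points removed; POD is EC05, a 5% rise over DMSO.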

The nature of assay [3]: TAMU_PeakParms_SingleDonor1434_Asystole: Texas A&M University (TAMU) 1.5-hr Human Induced Pluripotent Stem Cell (iPSC)-derived Cardiomyocytes Calcium (Ca+2) Flux Assay for Cardiotoxicity: Asystole (quiescence of beating) (AID 2284328). The method, boiled down:
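Average Ca2+-flux peak frequency (beats/s) was recorded in single-donor iPSC-derived cardiomyocytes after 90 min exposure (0.2–100 uM final, 0.5% DMSO). Asystole POD set as EC95 against DMSO, no preprocessing.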

For assay [4], the target named is Estrogen receptor (Homo sapiens) + Estrogen receptor beta (Homo sapiens) (UniProt P03372+Q92731). Description: OT_ER_ERaERb_1440: Odyssey Thera (OT) 24-hour HEK293T Protein-Complementation Assay for Estrogen Receptor-alpha/-beta Homodimer (AID 2283356).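 Note: heteromer of ER alpha and ER beta binding domains; hits raise reporter fluorescence and both agonists and antagonists give an increase.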 The essentials: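 Stable HEK293T PCA line, ERα LBD 310-547 + ERβ LBD 263-489 fused to reporter fragments; 24 h treatment; fluorescence read by laser scanning cytometry; positive fitting direction relative to DMSO.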

The target of assay [5] is Nuclear receptor subfamily 1 group I member 2 (Homo sapiens) (UniProt O75469). Description: NVS_NR_hPXR: NovaScreen (NVS) Nuclear Receptor Binding Assay for human Pregnane X Receptor (PXR) (AID 2283365).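 Note: a drop in FRET signal versus DMSO baseline means the compound binds.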 The essentials: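 Human PXR protein, cell-free; compound added, incubated 2 h, TR-FRET read. Signal decrease vs DMSO = binding. Screened 25 uM duplicate, actives re-run as dilution series.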

Read-out in assay [6]: Monocyte Chemoattractant Protein-1 (MCP1), CCL2 (gene 6347)
Description: BSK_IMphg_MCP1: BioMAP Diversity Plus: IMphg Assay for Monocyte Chemoattractant Protein-1 (MCP1) Biomarker Activity (AID 2284253; active = hit-call score of the fitted dose curve at least 0.9, where 1 is the maximum; inactive = score below 0.9). The following applies: primary human endothelial cells with macrophages. The method, boiled down:
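ELISA readout of MCP-1 at 24 hours in IMphg co-cultures of venular endothelial cells and macrophages, normalised to DMSO; parallel cultures stained with sulforhodamine B for overt cytotoxicity.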

Read-out in assay [7]: Macrophage Inflammatory Protein-1 Alpha (MIP1a), CCL3 (gene 6348)
In words: BSK_IMphg_MIP1a: BioMAP Diversity Plus: IMphg Assay for Macrophage Inflammatory Protein-1 Alpha (MIP1a) Biomarker Activity (AID 2284255; active = hit-call score of the fitted dose curve at least 0.9, where 1 is the maximum; inactive = score below 0.9). The following applies: primary human endothelial cells with macrophages. The method, boiled down:
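MIP-1a protein levels were quantified by ELISA after 24 h treatment of human endothelial cell–macrophage co-cultures, compared with DMSO. Parallel cultures were fixed with TCA and stained with 0.1% SRB to gauge overt cytotoxicity.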

Read-out in assay [8]: Interleukin-1 alpha (IL1a), IL1A (gene 3552)
Description: BSK_IMphg_IL1a: BioMAP Diversity Plus: IMphg Assay for Interleukin-1 alpha (IL1a) Biomarker Activity (AID 2284290; active = hit-call score of the fitted dose curve at least 0.9, where 1 is the maximum; inactive = score below 0.9). The following applies: primary human endothelial cells with macrophages. The method, boiled down: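 IL-1α is quantified by ELISA at 24 h in the endothelial/macrophage IMphg co-culture, with gain of signal fitted relative to DMSO. Parallel SRB total-protein staining flags overt toxicity.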

In assay [9] the target is human Matrix Metalloproteinase-9 (MMP9), MMP9 (gene 4318) (UniProt P14780). In words: NVS_ENZ_hMMP9: NovaScreen (NVS) Enzymatic Assay for human Matrix Metalloproteinase-9 (MMP9) (AID 2283190).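 Note: cell-free recombinant MMP9 protease activity read by fluorescent substrate signal; active means inhibition seen as loss of fluorescence signal versus DMSO.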 The method, boiled down:
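Extracted enzyme, fluorescent substrate, 1 h post-dose read. Single conc 25 uM in duplicate, then concentration series for actives. Activity = signal loss relative to DMSO negative control.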

In assay [10] the test system is Thyroperoxidase (TPO), gene 54314. In words: CCTE_Simmons_AUR_rTPO: CCTE's Amplex UltraRed Assay for Thyroperoxidase (TPO) Inhibition, Simmons Lab (AID 2283662). The method, boiled down: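 Rat thyroid microsomal TPO + 25 uM AUR in 200 mM K phosphate; cpd 5 nM–87.5 uM [final], 8 conc, 0.5% DMSO; 300 uM H2O2 starts rxn; 37C dark 30 min; endpoint FI 544/590 nm; n=3.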

Assay [11] can be described thus: CCTE_Simmons_CellTiterGLO_HEK293T: Viability Assessment in CCTE's Assays for Thyroperoxidase (TPO) Inhibition, Simmons Lab (AID 2283665).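 For AC50: cells exposed to compound for 24 h before readout; actives reduce ATP signal below DMSO vehicle meaning cytotoxicity.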 The method, boiled down:
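ATP depletion measured in HEK293T cells after 24 h dosing (8 concentrations, 5 nM–87.5 uM final; DMSO 0.5%) using CellTiter-Glo luminescence; curves fit for loss of signal against DMSO baseline.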
(ATP-based viability assays read luminescence as a measure of living cells.)

Assay [12] has as its target Luciferin 4-monooxygenase (Photinus pyralis) (UniProt P08659). Description: CCTE_Simmons_QuantiLum_inhib_2: CCTE's Firefly Luciferase Inhibition Assay, Simmons Lab (AID 2283767). The method, boiled down: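 Eight-point titrations of each chemical, 5 nM–87.5 uM final in 0.5% DMSO, were run in three biological replicates against recombinant luciferase for 30 min at 37C. Bioluminescence signal loss, read on reagent injection, gave the inhibition endpoint.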

Assay [13] in a line: STM_H9_OrnCyssISnorm_ratio: Stemina devTOX quickPredict H9 human embryonic stem cell (hESC)-based Assay for Ornithine (ORN):Cystine (CYSS) Ratio (AID 2283714). The method, boiled down: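 Ratio of internal-standard-normalized ornithine to cystine, measured by UPLC-HRMS in spent media from the last 24 h. H9 cells kept pluripotent, dosed 72 h with daily media and compound renewal; DMSO 0.1% serves as baseline.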

In assay [14] the target is human RAR-related Orphan Receptor gamma (RORg), RORC (gene 6097) (UniProt P51449). In words: ATG_RORg_TRANS: Attagene TRANS-FACTORIAL HepG2 Assay for human RAR-related Orphan Receptor gamma (RORg) (AID 2283011). The essentials:
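First, HepG2 liver cells were transfected with GAL4-UAS-driven reporter constructs and the RORg-Gal4 fusion. Next, they were treated with chemical for 24 h. Finally, reporter mRNA was quantified by RT-PCR and capillary electrophoresis, with upward activity fitted against DMSO.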

The target of assay [15] is human Ephrin type-A Receptor 1 (EphA1), EPHA1 (gene 2041) (UniProt P21709). In words: NVS_ENZ_hEphA1: NovaScreen (NVS) Enzymatic Assay for human Ephrin type-A Receptor 1 (EphA1) (AID 2283158).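 Note: activity is signal loss versus DMSO meaning EphA1 kinase inhibition.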 The method, boiled down: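 Chemicals first tested in duplicate at 25 uM against recombinant EphA1 with a fluorescent substrate; those passing threshold went to singleton dose-response topping at 50 uM. Activity read 1 h later as mobility-shift fluorescence, loss of signal relative to DMSO.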

Assay [16] in a line: CCTE_Deisenroth_AIME_384WELL_CTox_Active: Cytotoxicity Assessment (CTOX) in CCTE's 384-well Estrogen Receptor Transactivation Assay with AIME metabolic competence (metabolism positive), Deisenroth Lab (AID 2284037).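 Note: chemicals first conditioned 2 h by alginate-bound induced rat liver S9 before cells; activity means signal loss indicating cell death.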 The method, boiled down:
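Cytotoxicity in VM7Luc4E2 breast cells, 24 hour, measured as protease-substrate fluorescence loss, after 2-hour metabolic conditioning with induced rat hepatic S9 in alginate microspheres. Concentrations 0.002 - 200 uM, 10 points, bidirectional fitting.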

Assay [17] deals with rat Peripheral-type Benzodiazepine Receptor (PBR), Tspo (gene 24230) (UniProt P16257). Description: NVS_MP_rPBR: NovaScreen (NVS) Membrane Protein Assay for rat Peripheral-type Benzodiazepine Receptor (PBR) (AID 2283335). The method, boiled down: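 Single-concentration duplicate screening at 25 uM preceded concentration-series retesting of actives. Binding of a specific radioligand to rat kidney membrane PBR was read by filtration radiodetection after 1 h, with plate-wise positive and negative controls.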

In the next assay the target is THRA (gene 7067) (UniProt P10827). Description: TOX21_TRA_COA_Antagonist_Followup_ratio: Tox21 Thyroid Hormone Receptor alpha Antagonism through Coactivator Recruitment Follow-Up Assay, Ratio (AID 2283953). The essentials:
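We measured antagonism of T3-type coactivator recruitment using a TR-FRET ratio (emission 520 and 495 nm) between a Tb-labelled anti-GST antibody on TRα LBD (2.5 nM) and SRC-2 peptide (200 nM). Activity was scaled between DMSO and T3 wells.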

Assay [18] in a line: TOX21_PR_LUC_Followup_Antagonist_viability: Viability Assessment in the Tox21 HEK293 Progesterone Receptor (PR) Antagonism Luciferase Follow-Up Assay (AID 2283940). The essentials: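 Loss of CellTiter-Glo ATP signal indicates cytotoxicity in HEK293-PR-A-luc cells grown in 10% charcoal-stripped FBS medium, seeded 3,000 per well and incubated 16 h with compound at 37C.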
Assay [19] in a line: TOX21_PR_LUC_Followup_Agonist_viability: Viability Assessment in the Tox21 HEK293 Progesterone Receptor (PR) Agonism Luciferase Follow-Up Assay (AID 2283941).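 Note: loss of signal means cytotoxicity so actives lower viability.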 The essentials:
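Seeding: HEK293-PR-A-luc, 3,000 cells/well, 5 h at 37C. Treatment: compound in DMSO, 16 h, 37C. Read: CellTiter-Glo ATP luminescence, signal loss taken as lower viability.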

human RAR-related Orphan Receptor gamma (RORg), RORC (gene 6097), sequence (P51449 whole entry, looked up, the tested form may be a part): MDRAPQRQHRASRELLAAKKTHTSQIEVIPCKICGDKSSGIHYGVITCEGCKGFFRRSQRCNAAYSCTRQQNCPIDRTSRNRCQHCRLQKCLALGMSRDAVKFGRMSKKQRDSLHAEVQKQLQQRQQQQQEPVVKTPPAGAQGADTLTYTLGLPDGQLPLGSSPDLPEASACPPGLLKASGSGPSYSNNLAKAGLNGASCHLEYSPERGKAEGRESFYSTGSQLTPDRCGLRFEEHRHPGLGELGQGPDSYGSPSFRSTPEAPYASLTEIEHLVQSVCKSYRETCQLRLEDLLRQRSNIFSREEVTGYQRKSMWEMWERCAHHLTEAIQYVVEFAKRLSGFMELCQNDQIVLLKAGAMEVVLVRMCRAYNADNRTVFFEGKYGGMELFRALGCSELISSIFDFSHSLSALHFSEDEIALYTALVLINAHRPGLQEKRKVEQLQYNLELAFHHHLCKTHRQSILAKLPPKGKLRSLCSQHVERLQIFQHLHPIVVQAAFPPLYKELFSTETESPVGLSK
Luciferin 4-monooxygenase (Photinus pyralis), sequence (P08659 whole entry, looked up): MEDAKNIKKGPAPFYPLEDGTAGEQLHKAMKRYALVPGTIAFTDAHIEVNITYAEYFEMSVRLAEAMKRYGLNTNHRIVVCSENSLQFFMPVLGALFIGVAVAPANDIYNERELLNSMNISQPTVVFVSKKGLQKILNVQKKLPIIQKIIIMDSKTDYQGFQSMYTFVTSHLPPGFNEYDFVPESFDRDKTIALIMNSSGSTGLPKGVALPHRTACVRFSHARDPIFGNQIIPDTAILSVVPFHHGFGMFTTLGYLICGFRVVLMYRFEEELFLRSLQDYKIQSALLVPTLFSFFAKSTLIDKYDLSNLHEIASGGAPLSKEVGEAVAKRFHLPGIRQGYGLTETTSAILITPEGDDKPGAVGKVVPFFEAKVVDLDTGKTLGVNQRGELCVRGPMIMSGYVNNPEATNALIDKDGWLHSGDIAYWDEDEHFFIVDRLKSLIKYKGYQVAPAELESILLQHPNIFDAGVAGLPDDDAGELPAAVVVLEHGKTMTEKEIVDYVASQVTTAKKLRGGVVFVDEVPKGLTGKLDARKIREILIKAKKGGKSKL
THRA (gene 7067), sequence (P10827 whole entry, looked up, the tested form may be a part): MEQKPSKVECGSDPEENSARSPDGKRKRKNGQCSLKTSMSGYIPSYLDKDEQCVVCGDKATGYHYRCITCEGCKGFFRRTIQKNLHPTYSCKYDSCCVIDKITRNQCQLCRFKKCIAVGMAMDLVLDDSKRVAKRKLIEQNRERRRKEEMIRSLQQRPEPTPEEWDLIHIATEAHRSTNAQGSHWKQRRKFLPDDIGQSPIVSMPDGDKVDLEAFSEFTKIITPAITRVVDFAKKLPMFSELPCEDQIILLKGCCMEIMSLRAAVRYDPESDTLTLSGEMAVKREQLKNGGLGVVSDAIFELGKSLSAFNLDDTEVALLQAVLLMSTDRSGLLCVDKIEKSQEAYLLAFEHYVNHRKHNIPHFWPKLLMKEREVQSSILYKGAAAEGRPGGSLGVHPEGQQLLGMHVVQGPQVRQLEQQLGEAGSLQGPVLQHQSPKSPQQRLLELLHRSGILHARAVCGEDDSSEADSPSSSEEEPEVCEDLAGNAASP
human Ephrin type-A Receptor 1 (EphA1), EPHA1 (gene 2041), sequence (P21709 whole entry, looked up): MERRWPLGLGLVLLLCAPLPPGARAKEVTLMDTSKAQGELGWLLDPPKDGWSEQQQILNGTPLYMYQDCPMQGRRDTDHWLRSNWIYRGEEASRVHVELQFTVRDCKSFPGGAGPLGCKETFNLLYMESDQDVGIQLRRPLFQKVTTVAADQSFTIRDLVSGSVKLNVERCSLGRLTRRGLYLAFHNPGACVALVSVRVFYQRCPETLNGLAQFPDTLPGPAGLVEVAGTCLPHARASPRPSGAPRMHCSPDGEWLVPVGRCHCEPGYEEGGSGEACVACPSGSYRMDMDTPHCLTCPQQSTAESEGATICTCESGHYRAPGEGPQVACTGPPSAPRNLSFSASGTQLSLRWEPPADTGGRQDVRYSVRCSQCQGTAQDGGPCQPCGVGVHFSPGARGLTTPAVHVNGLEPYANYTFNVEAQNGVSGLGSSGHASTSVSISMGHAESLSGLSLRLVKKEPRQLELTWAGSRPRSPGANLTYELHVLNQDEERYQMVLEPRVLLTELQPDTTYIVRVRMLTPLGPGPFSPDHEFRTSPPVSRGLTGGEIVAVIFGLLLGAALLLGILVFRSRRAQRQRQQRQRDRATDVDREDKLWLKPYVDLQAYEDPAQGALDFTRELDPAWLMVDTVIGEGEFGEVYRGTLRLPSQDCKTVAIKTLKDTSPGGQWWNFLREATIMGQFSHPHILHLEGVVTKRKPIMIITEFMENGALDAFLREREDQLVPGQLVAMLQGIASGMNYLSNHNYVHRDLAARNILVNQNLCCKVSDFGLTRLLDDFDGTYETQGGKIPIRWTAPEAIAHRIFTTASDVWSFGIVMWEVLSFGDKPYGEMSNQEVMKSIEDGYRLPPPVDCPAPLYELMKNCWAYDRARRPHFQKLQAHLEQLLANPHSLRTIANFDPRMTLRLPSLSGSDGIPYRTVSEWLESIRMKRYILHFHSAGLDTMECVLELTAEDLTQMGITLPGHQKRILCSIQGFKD
human Matrix Metalloproteinase-9 (MMP9), MMP9 (gene 4318), sequence (P14780 whole entry, looked up): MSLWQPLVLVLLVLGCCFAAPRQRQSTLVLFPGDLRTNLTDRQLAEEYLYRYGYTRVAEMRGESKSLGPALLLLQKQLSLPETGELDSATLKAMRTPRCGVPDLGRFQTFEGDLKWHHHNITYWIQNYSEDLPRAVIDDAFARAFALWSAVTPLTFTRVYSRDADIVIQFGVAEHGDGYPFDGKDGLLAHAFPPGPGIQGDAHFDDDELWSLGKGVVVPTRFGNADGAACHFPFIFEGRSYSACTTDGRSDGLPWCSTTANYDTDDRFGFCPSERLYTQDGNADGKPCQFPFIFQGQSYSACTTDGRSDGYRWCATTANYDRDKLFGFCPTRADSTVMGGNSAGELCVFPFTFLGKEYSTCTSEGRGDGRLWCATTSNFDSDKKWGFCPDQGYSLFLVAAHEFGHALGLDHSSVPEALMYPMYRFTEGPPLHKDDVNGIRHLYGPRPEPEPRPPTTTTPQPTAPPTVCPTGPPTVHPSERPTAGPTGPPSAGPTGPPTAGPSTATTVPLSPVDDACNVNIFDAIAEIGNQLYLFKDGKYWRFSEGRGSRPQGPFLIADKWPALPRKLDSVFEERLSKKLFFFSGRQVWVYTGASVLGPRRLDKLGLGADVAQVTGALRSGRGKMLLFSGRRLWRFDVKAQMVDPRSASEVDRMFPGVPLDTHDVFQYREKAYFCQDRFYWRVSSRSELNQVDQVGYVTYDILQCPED
rat Peripheral-type Benzodiazepine Receptor (PBR), Tspo (gene 24230), sequence (P16257 whole entry, looked up): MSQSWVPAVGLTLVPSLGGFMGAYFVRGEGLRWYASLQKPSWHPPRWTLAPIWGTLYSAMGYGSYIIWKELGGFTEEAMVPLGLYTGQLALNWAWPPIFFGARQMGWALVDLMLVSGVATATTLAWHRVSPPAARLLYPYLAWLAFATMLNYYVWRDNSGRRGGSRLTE
Nuclear receptor subfamily 1 group I member 2 (Homo sapiens), sequence (O75469 whole entry, looked up): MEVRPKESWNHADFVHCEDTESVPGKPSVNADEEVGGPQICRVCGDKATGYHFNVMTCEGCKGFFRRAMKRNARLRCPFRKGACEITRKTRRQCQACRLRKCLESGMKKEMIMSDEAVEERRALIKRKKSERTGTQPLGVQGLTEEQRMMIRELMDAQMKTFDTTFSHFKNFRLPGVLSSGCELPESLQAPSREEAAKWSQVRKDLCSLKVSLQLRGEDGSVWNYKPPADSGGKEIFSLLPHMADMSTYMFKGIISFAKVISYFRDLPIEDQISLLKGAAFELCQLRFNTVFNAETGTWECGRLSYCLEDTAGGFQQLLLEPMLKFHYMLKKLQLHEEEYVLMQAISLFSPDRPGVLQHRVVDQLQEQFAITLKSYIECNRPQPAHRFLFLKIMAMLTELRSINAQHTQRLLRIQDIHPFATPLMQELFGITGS
Estrogen receptor (Homo sapiens) + Estrogen receptor beta (Homo sapiens), sequence (P03372 whole entry, looked up, the tested form may be a part): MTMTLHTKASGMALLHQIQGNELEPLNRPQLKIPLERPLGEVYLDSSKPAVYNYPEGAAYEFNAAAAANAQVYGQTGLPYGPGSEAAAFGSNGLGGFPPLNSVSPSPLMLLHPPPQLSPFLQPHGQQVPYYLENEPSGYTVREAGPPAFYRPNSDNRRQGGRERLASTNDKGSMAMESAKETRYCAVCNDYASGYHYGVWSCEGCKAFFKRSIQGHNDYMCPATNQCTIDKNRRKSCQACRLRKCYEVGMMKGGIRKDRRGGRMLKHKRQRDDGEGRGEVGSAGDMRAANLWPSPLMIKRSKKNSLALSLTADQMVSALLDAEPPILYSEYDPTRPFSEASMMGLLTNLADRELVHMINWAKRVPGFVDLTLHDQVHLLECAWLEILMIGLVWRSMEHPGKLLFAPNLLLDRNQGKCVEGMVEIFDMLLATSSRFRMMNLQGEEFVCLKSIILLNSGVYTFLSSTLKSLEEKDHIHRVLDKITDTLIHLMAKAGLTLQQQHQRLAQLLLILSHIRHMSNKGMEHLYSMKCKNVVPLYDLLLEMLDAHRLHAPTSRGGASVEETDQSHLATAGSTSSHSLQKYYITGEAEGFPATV
Estrogen receptor (Homo sapiens) + Estrogen receptor beta (Homo sapiens), sequence (Q92731 whole entry, looked up, the tested form may be a part): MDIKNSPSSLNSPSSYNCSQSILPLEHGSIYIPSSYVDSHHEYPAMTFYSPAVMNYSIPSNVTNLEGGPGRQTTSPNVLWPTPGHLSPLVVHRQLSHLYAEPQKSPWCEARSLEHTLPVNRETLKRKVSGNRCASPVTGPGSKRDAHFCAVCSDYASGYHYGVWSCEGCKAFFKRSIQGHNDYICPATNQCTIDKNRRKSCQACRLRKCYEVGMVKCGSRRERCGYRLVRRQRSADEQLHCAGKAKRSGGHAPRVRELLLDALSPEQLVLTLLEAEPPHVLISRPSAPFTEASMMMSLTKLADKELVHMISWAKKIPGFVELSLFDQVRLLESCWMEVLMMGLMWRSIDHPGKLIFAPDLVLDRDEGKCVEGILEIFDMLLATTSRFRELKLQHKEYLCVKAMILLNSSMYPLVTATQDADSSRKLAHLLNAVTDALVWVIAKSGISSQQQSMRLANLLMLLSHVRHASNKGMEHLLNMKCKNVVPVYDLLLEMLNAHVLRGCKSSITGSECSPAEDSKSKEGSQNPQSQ

On to `Nc1nc(N)c2nc(-c3ccccc3)c(N)nc2n1`, for which the result in [1], in assay [2] and in assay [3] was inactive.
As to `CCOC(=O)c1ccccc1`, the outcome in assay [4] and in assay [5] was inactive.
In the case of `OC(C(F)(F)F)(C(F)(F)F)C(O)(C(F)(F)F)C(F)(F)F`, the concentration at half-maximal activity (AC50) in assay [6] was 22.4 µM (active) and 22.6 µM (active); in [7] it was 7.09 µM (active) and 53.2 µM (active); in [8], 7.66 µM (active). Also, the outcome in [8] was inactive.
For `CCC(C)(CCC(C)C)C(=O)O` (stereo not drawn), the concentration at half-maximal activity (AC50) in assay [9] was 2.32 µM (active).
With `COc1ccc(C(=O)c2ccccc2O)c(O)c1`, the result in assay [10] and in [12] was inactive. In assay [11], the AC50 is 81.7 µM (active).
Take `CCCCCC[C@@H](O)C/C=C\CCCCCCCC(=O)O`: the AC50 in assay [13] is 30.9 µM (active).
For `O=S(=O)(O)c1cccc2ccccc12`, the call in [14] was inactive.
Turning to `C[N+](C)(C)CC(=O)[O-]`, the outcome in assay [15] was inactive.
As for `CC(C)CC(=O)CC(C)C`, the call in assay [16] was inactive.
Consider `Cc1c(C(N)=O)cc([N+](=O)[O-])cc1[N+](=O)[O-]`, for which the outcome in assay [13] was inactive.
As to `CCO[Si](OCC)(OCC)c1ccccc1`, the call in assay [15] was inactive. The AC50 in assay [9] is 1.37 µM (active).
As for `CC[N+](CC)(CC(=O)Nc1c(C)cccc1C)Cc1ccccc1`, in assay [17], the compound was classed as inactive.
For `CCCCC(CC)COC(=O)C=Cc1ccc(OC)cc1` (stereo not drawn), the compound was called inactive in assay [10], in assay [11] and in assay [12].
As to `C=CCOCC(CC)(CO)COCC=C`, the compound was called inactive in assay [14].
On to `CC(=[OH+])/C=C(/C)[O-].CC(=[OH+])/C=C(/C)[O-].CC(=[OH+])/C=C(/C)[O-].[Al]`, for which the AC50 in assay [17] was 7.03 µM (active).
Regarding `CC/C=C\CCO`, the compound was called inactive in assay [16].
Take `O=[Se](O)O`: in the assay with THRA (gene 7067), the AC50 is 34.4 µM (active).
As for `Oc1ccc2c(c1)Cc1ccccc1-2`, the outcome in [18] was inactive.
As to `CC(O)(c1ccc(Cl)cc1)c1ccc(Cl)cc1`, the result in [19] was inactive.
Consider `CC(COc1ccccc1)N(CCCl)Cc1ccccc1` (stereo not drawn), for which the outcome in assay [18] and in [19] was inactive.
Consider `CO[C@H]1C[C@@H]2CC[C@@H](C)[C@@](O)(O2)C(=O)C(=O)N2CCCC[C@H]2C(=O)O[C@H]([C@H](C)C[C@@H]2CC[C@@H](O)[C@H](OC)C2)CC(=O)[C@H](C)/C=C(\C)[C@@H](O)[C@@H](OC)C(=O)[C@H](C)C[C@H](C)\C=C/C=C/C=C/1C`, for which the result with THRA (gene 7067) was inactive.

For orientation: AC50 means the midpoint of the concentration-response curve, whichever way the signal moves.
